Compound activity (PubChem)
This is a sample that favours compounds with a hit; in the whole collection about 21% have one here.
RORg inh: blocks mouse ROR gamma transcriptional activity; P51450; Drosophila S2 Gal4-RORgamma UAS-luciferase reporter, 20 h; Potency, µM (series often up to 53.6 µM), usual class: inhibitors; actives 5.4% (n = 310,000); further: nearly all actives have a fitted effect of over 60% in size
Target sequence (P51450 whole entry, looked up, the tested form may be a part): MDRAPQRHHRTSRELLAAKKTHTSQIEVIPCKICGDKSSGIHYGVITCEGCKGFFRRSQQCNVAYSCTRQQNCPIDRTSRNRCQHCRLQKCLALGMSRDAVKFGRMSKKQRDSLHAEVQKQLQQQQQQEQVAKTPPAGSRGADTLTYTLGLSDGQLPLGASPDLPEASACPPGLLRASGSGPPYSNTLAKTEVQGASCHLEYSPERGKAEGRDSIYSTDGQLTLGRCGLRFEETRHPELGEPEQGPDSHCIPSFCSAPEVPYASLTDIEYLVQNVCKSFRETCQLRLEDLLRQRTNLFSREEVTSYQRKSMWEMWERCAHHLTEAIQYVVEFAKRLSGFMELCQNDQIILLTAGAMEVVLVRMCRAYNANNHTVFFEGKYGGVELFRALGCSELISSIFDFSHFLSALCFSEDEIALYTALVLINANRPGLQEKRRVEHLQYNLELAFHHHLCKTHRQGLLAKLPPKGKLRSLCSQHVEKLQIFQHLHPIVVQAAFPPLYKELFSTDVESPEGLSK
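ROR gamma transcriptional activity was tracked as Gal4-UAS luciferase output in stably transfected Drosophila Schneider cells, with compound added 1 hr before 700 uM copper sulfate induction and a 20 hr ambient-temperature incubation.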
ELG1 DNA repair: inhibitors of ELG1-dependent DNA repair in HEK293T cells; HEK293T ELG1-luciferase reporter, luminescence, 16 h; DNA damage induced by 5-fluorouridine; Potency, µM (doses to about 46.1 µM), hits mostly inhibitors; actives 2.3% (n = 330,000); AID 504467; further: nearly all actives have a fitted effect of over 55% in size
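Luminescence from the luciferase reporter, measured 30 min after ONE-Glo reagent at room temperature, was the read-out. Beforehand, 2,000 cells per well were exposed for 16 hr at 37 °C to 5-fluorouridine together with compound or vehicle.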
VP16 counter: inhibits Gal4-VP16 luciferase reporter, ROR gamma counter-screen; Drosophila S2 Gal4-VP16 UAS-luciferase, luminescence, 20 h; Potency, µM (doses to about 53.6 µM), actives largely listed as inhibitors; actives 3.5% (n = 310,000);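 further: Gal4-VP16 expression switched on by copper sulfate through the metallothionein promoter; nearly all actives have a fitted effect of over 50% in size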
DT40 TDP1 no CPT: qHTS for Inhibitors of human tyrosyl-DNA phosphodiesterase 1 (TDP1): qHTS in cells in absence of CPT; DT40 Tdp1-/- hTDP1 cells, no CPT, ATP luminescence, 48 h; Potency, µM (series often up to 46.2 µM), usual class: inhibitors; actives 15% (n = 420,000); further: nearly all actives have a fitted effect of over 55% in size
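Readout: luminescence from CellTiter-Glo after 30 min in the dark at RT. Cells: DT40 Tdp1-/- with stable hTDP1, 400/well. Exposure: compounds alone, ≥48 hr, 37 °C.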
IL1B secr inh: inhibitors of inflammasome signaling (IL-1 beta secretion) | actives 4.7% (n = 360,000) | activity change, % at 57.5 µM | THP-1 LPS/ATP IL-1B secretion, AlphaLISA, 16 h; hits give low values | AID 743279; in the data active means activity change below about -50%; inconclusive means mostly about -30% to -49%
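Secreted IL-1B measured by AlphaLISA bead assay after 16 h compound exposure of THP-1 cells; compounds (final up to 57.5 uM) added 1 h before LPS (250 ng/mL) and ATP (1.25 mM) stimulation; lower signal means less secretion.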
DT40 TDP1 CPT: DT40-hTDP1 cell growth loss with CPT; actives 12% (n = 420,000); chicken DT40 Tdp1-/-;hTDP1 cells + 20 nM CPT, ATP luminescence, 48 h; Potency, µM (titrated, usually from 46.2 µM), actives largely listed as inhibitors; further: nearly all actives have a fitted effect of over 55% in size
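Cell growth measured by CellTiter-Glo luminescence after a minimum 48 h, 37 C compound exposure with 20 nM CPT in Tdp1-knockout DT40 cells stably expressing hTDP1, seeded 400/well; qHTS titration format.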
A number is an active result; i = inactive; ? = inconclusive; nt = no result shown; [ ] = dose if it differs, or a comment. Unless noted, the call rests on the fitted dose curve; in most records, active means well fitted curve in the direction sought with a large enough effect; inconclusive means small, poorly fitted or top-dose-only effect, or another doubt; inactive means no such curve, though single readings can be large; an effect the other way counts as inactive or inconclusive.

SMILES	RORg inh	ELG1 DNA repair	VP16 counter	DT40 TDP1 no CPT	IL1B secr inh	DT40 TDP1 CPT
CCc1cc(-c2cnnn2Cc2ccccc2)ccc1-c1cn(CC(C)C)nn1	nt	nt	nt	10µM	?	?
COc1cc(CC(=O)Nc2nc(-c3ccccc3)c(C(C)=O)s2)cc(OC)c1OC	i	8.2µM	i	?	i	i
Cc1cccc(OCC(=O)Nc2ccc(C(=O)Nc3ccccc3C(=O)O)cc2)c1C	i	i	i	i	i	i
O=C(CCc1ccc(S(=O)(=O)NCCc2ccccc2)cc1)N1CCN(Cc2ccc3c(c2)OCO3)CC1	i	23µM	?	nt	nt	nt
COc1ccc(C(c2nnnn2Cc2cccs2)N2CCC(C(N)=O)CC2)c(OC)c1 (stereo unspecified)	?	i	i	i	i	i
O=C(N=Nc1c(O)[nH]c2ccc(Br)cc12)c1cc(-c2cccs2)nc2ccccc12	i	i	i	6.51µM	i	4.61µM
CCc1c2c(nc3cccc(SC)c13)COC2	i	nt	i	nt	nt	nt
CCOC(=O)N1CCC(=NNc2nc3ccccc3s2)CC1	?	?	?	i	i	i
Cc1cccc(-n2c(CNC(=O)Cc3ccccc3)n[nH]c2=S)c1	i	i	i	i	i	i
Nc1ccc2cc3ccc(N)cc3nc2c1	i[10 µM]	nt	?	2.66µM	nt	5.31µM
COc1ccccc1C(=O)N1CCOc2ccc(CN3CCN(Cc4ccccn4)CC3)cc2C1	nt	nt	nt	i	nt	i[9.04 µM]
COc1ccccc1CNS(=O)(=O)c1cnc(N)nc1	nt	nt	nt	i	nt	i
CC(=O)OC[C@H]1O[C@@H](O[C@H]2C[C@]3(C)C(C[C@@H](O)C4C([C@]5(C)CC[C@@H](C(C)(C)O)O5)CC[C@]43C)[C@@]3(C)CC[C@H](O)C(C)(C)C23)[C@H](O[C@@H]2O[C@@H](C)[C@H](O)[C@@H](O)[C@H]2O)[C@@H](O)[C@@H]1O (stereo partly specified)	nt	i	nt	i	i	i
CN(C(=O)c1cccc(NC(=O)C2CCCN(C(=O)OC(C)(C)C)C2)c1)C1CCC1 (stereo unspecified)	nt	?	nt	16µM	?	21µM
COc1cc(NS(=O)(=O)c2ccc(NC(=S)NC(=O)c3sc4cc(F)ccc4c3Cl)cc2)nc(OC)n1	i	i	i	i	-50	i
CC(C)(C)c1ccc(Cn2c(=N)n(CC(O)c3ccco3)c3ccccc32)cc1 (stereo unspecified)	?	i	?	2.59µM	-67.4	2.59µM
COc1cc(-c2[nH]ncc2CN2CCc3sccc3C2)cc(OC)c1OC	i	i	i	10µM	i	15µM
COc1cc(CNCc2ccccc2C(F)(F)F)cc(OC)c1	i	i	i	i	i	?
CC1CC2OC(=O)C3(C)CCCC(C)(C23)C1(O)CCc1ccoc1 (stereo unspecified)	i	15µM	i	i	i	i
Cc1ccc2[nH]c(=O)c3cc(C(=O)N(C)c4ccccc4C)sc3c2c1	i	?	i	10µM	?	?
Cc1ccc(-c2nc3cc(NC(=O)c4cc(Br)ccc4Cl)ccc3o2)cc1	nt	nt	nt	4.61µM	nt	5.8µM
CC(=O)Cc1nsc(NC(=O)c2ccc(COc3ccccc3C)o2)n1	i	i	i	i	i	i
C=C1CSc2nc(=O)c3c4c(sc3n21)CCC4	i	21µM	i	i	i	i
CC(C)(C)NC(=O)CCN(/N=C/c1ccc([N+](=O)[O-])o1)C1=NS(=O)(=O)c2ccccc21	i	?	i	15µM	i	18µM
Cc1cc(=O)[nH]c(SCC(=O)Nc2ccc(S(=O)(=O)N3CCCCC3)cc2)n1	i	i	i	i	i	i
CC(C)C[C@@H](CN1CCC[C@H]1CN1C(=O)C(=O)NC[C@@H]1Cc1ccccc1)N1C[C@H](Cc2ccccc2)N(CCc2ccccc2)C(=O)C1=O	nt	nt	nt	?	-77	23µM
O=C(CN1CCCCCC1)Nc1ccc(Br)cc1	i	?	i	i	i	i
C[C@@]12C=Cc3occc3[C@H]1CC[C@@]13C[C@@H](CC[C@H]12)[C@@](O)(CO)C3	i	nt	i	nt	nt	nt
